# From PubChem BioAssay
# GIRK2 act – Activators of human GIRK2-containing channels; activation (% efficacy), % for hits at 75 µM; P48051; HEK293 GIRK2/NPY4 cells, thallium flux fluorescence; 34,000 tested, under 10 active;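 active = primary screen hit, no activity in plain HEK293 cells, and in GIRK2-only cells above 5% efficacy rising with concentration; inactive = the rest, including fluorescent compounds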;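 also: efficacy is normalized control-subtracted fluorescence 15 s after thallium addition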
# Target sequence (P48051 whole entry, looked up): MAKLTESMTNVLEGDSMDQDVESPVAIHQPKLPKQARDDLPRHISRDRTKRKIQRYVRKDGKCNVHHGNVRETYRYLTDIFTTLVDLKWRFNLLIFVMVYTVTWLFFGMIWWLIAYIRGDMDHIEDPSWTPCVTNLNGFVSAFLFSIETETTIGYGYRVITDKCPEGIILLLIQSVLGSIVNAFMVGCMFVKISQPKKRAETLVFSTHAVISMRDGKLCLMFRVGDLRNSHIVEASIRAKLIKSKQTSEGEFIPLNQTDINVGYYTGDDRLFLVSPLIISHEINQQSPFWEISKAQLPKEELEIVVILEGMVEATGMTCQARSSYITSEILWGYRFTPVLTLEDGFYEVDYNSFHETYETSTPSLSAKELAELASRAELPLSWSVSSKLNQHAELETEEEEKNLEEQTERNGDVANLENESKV
# GluA2 TARP mod – modulates AMPAR-stargazin complexes. HEK293 GluA2+stargazin, membrane potential dye (FDSS), glutamate EC50; hits were called plate by plate, in both directions. hit rate 3.5% among 40,000. AID 1259245. calls only at 30 µM;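 active = any of four per-well response measures lying three or more SD from its plate-wide compound average, in either direction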
# The depositor's hits bear a star; i = inactive; . = not tested or not shown; + = active, no number; ! = a repeat was not active. The sample as a whole holds a higher share of hits than the screen did.
SMILES,GIRK2 act,GluA2 TARP mod
COc1cccc2cc(-c3nnc(NC(=O)c4ccccc4)o3)oc12,.,i
Cc1ccc(CSc2nc(CC(=O)NCCC3=CCCCC3)cs2)cc1,i,+
CCc1cc(CC)n(-c2nc3c(c(=O)n(CC(C)C)c(=O)n3C)n2CCOC)n1,.,i
O=C(NCC1(c2cccs2)CCCC1)C(=O)Nc1ccc(OC(F)(F)F)cc1,i,.
COc1ccc(CC(=O)Nc2nc(-c3ccc(OC)c(OC)c3)cs2)cc1,.,i
O=C(CCc1csc(NC(=O)c2ccc[nH]c2=O)n1)NCc1ccc(F)cc1,i,+
Cc1nc(-c2cccs2)c(CCC(=O)Nc2ccccc2OC(C)C)s1,i,i
CC(C)(C)n1ncc2c(=O)n(NC(=O)/C=C/c3ccccc3)cnc21,i,+
O=c1ccc(-c2ccco2)nn1CCCNS(=O)(=O)c1ccc2c(c1)CCCC2,i,+
O=S(=O)(NCC#CCN1CCc2ccccc2C1)c1cccc(Cl)c1,i,i
CCCn1c(=O)c2c(nc3n(-c4cc(OC)ccc4OC)c(-c4ccccc4)cn23)n(C)c1=O,.,+
Cc1ccc(CNC(=O)CC2Nc3cc(C)c(C)cc3NC2=O)cc1 (configuration not stated),.,+
CSc1ccccc1CN1CCC(CNC(=O)C(=O)Nc2ccc(F)c(F)c2)CC1,i,i
Cc1cnc2c(c1SCC(=O)NC1CCCC1)c(=O)n(C)c(=O)n2C,i,i
COc1ccccc1N1CCN(CCNC(=O)Cc2ccc(Cl)cc2)CC1,.,i
CCOc1ccc(-c2ccc(N3CCN(C(=O)c4ccccn4)CC3)nn2)cc1,i,i
O=C(NCCn1nc(-c2cccnc2)ccc1=O)Nc1ccc(F)cc1,i,.
COc1ccc(NC(=O)c2cc(=O)c(OC)co2)c(OC)c1,i,+
O=C(Nc1c2c(nn1-c1ccc(Cl)cc1)CSC2)C(=O)N1CCCC1,i,i
O=C(NCCc1ccsc1)c1cccc2ccccc12,i,.
Cn1c(=O)c2c(nc(N3CCN(c4ccccc4)CC3)n2CC(=O)c2ccccc2)n(C)c1=O,.,i
COc1ccc(-c2noc(-c3c(C)cc(C)n(CC(=O)Nc4ccc(OC)c(Cl)c4)c3=O)n2)cc1,i,+
COc1ccc(-c2ccc(N3CCC(C(=O)Nc4nc5ccc(C)cc5s4)CC3)nn2)cc1,i,i
CN(c1ccsc1C(=O)Nc1ccc2c(c1)OCCO2)S(=O)(=O)c1ccccc1,i,+!
O=C(NCCn1nc(-c2cccnc2)ccc1=O)Nc1ccc(OC(F)(F)F)cc1,i,.
SMILES,GIRK2 act,GluA2 TARP mod
CCC(=O)Nc1sc2c(c1-c1nc3ccccc3s1)CCN(C(C)C)C2,.,i
CCCNC(=O)c1ccc(Cn2c(SCC(=O)NC(C)C)nc3ccccc3c2=O)cc1,i,i
Cc1ccccc1N1CCCn2c1nc1c2c(=O)n(CC(=O)OCc2ccccc2)c(=O)n1C,.,i
Cc1cc(C)n(-c2cc(N3CCCC(C(=O)NCc4ccco4)C3)ncn2)n1 (configuration not stated),i,+
COCCNC(=O)C(=O)NCC1(c2cccs2)CC1,i,i
COc1ccc(S(=O)(=O)CCC(=O)Nc2nc3ccc(Br)cc3s2)cc1,i,+
COc1ccc(C(CNS(=O)(=O)c2ccc(F)c(C)c2)N2CCN(C)CC2)cc1 (configuration not stated),i,i
Cc1cc(C)cc(C(=O)N2CCN(c3nc(C)cc(N4CCCCC4)n3)CC2)c1,.,i
COc1ccc(OC)c(-c2ccc(SCC(=O)NC3CCCC3)nn2)c1,i,i
CCc1ccccc1NC(=O)Cn1nc(SC)c(S(=O)(=O)c2ccc(F)cc2)c1N,.,i
O=c1ccc(-c2ccccc2)nn1CCCNS(=O)(=O)c1ccc2c(c1)CCCC2,i,+
N#Cc1ccsc1NC(=O)CCCS(=O)(=O)c1ccccc1,i,+
CCOc1ccc2ccccc2c1C(=O)NCC(O)(c1ccco1)C1CC1 (configuration not stated),i,+
Cc1cc(S(=O)(=O)N2CCC(c3nnc(C(C)C)o3)CC2)c(Cl)cc1Cl,i,i
CN(C)c1cccc(C(=O)NCCS(=O)(=O)N2CCN(c3ccccn3)CC2)c1,i,i
COC(=O)c1ccc2occ(-c3oc4ccc(C(=O)OC)cc4c3O)c2c1,i,+
COc1cccc(N2C(=O)CN(C3CCCCCC3)C3CS(=O)(=O)CC32)c1 (configuration not stated),i,i
O=C(CCCS(=O)(=O)c1ccccc1)Nc1nc2ccc([N+](=O)[O-])cc2s1,i,+
Cn1c(=O)c2c(nc(N3CCN(Cc4ccccc4)CC3)n2CC(O)COc2ccc(Cl)cc2)n(C)c1=O (configuration not stated),.,+
O=C(NC(c1ccccc1)c1ccccc1)N1CCC(c2nnc(C3CC3)o2)CC1,i,i
Cc1cc(C)c(S(=O)(=O)N(C)c2c(C)cccc2C)cc1N(C)S(=O)(=O)c1ccccc1,.,i
O=C1CCCN1c1ccc(CSc2n[nH]c(=O)c3cc(-c4cccs4)nn23)cc1,i,.
COc1ccc(OC)c2c1sc(=NC(=O)c1cc(C)no1)n2C,i,i
Cc1ccc(Cn2nc(C(=O)N3CCc4ccccc43)ccc2=O)cc1,i,i
O=C(c1ccc2c(c1)OCO2)N1CCC(Oc2nc3c(F)cc(F)cc3s2)CC1,i,i
SMILES,GIRK2 act,GluA2 TARP mod
CCSc1nnc(NC(=O)C2(c3cc(-c4cccs4)on3)CC2)s1,i,.
Cc1cc2nc(N(CCN3CCOCC3)C(=O)c3cc(Cl)sc3Cl)sc2cc1C,i,i
Cc1ccc(NC(=O)C(=O)NCCCN2CCN(c3ccccc3)CC2)cc1,i,i
O=C(Nc1cccc(Cl)c1)N1CCC2(CC1)NC(=O)N(Cc1ccccc1)C2=O,i,+
Cc1cc(C)c(NC(=O)C2(c3cccs3)CCOCC2)c(C)c1,i,i
COc1ccc(F)cc1CN1CCN(c2cc(C)nc3c4c(C)cc(C)nc4nn23)CC1,i,+
COc1ccc(CCS(=O)(=O)NCC(O)c2ccc(C(F)(F)F)cc2)cc1 (configuration not stated),i,+
COc1ccc(C(=O)Nc2nnc(-c3cccs3)o2)cc1OC,.,+
COc1ccc(CCNC(=O)CSc2nc(C)cs2)cc1OC,.,i
Cc1nc(C)c(C(=O)NCCn2ncc3c(N4CCCCCC4)ncnc32)s1,.,i
COc1ccc(S(=O)(=O)N2CCN(c3cc(Cl)ccc3Cl)CC2)c2ccccc12,.,i
O=C(CCCn1nc(-c2ccco2)ccc1=O)Nc1cccc(F)c1,i,.
CCCNC(=O)Cn1nc2c(c1NC(=O)C1(c3ccc(Cl)cc3)CCCC1)CSC2,i,i
COc1ccc(C(=O)NCC(c2cccc(OC)c2)N2CCOCC2)cc1 (configuration not stated),i,i
COC(=O)C1=C(CS(=O)(=O)c2ccc(OC)c(OC)c2)NC(=O)NC1c1ccc(O)cc1 (configuration not stated),.,i
Cc1cccc(C)c1NC(=O)COc1ccc2c(C)cc(=O)oc2c1C,.,i
COc1ccc(S(=O)(=O)N2CCCc3cc(NC(=O)CCC4CCCC4)ccc32)cc1,.,i
CCn1nc(C)cc1C(=O)N(Cc1ccccc1)c1nc2cc(OC)ccc2s1,i,i
COc1ccc(C(=O)N2C(=S)C(c3ccccc3)=NC23CCCCC3)cc1OC,i,i
Cc1cc(N2CCOCC2)nc(N2CCN(C(=O)c3cnccn3)CC2)n1,i,+
C(=C\c1nn2c(COc3ccccc3)nnc2s1)/c1cccs1,i,i
